# Screens from PubChem BioAssay.
# Hits are enriched below; roughly 1.2% of the tested compounds scored in any of these assays.
# LmPK inh: LmPK (Leishmania mexicana) enzyme inhibition; Q27686; purified LmPK, Kinase-Glo ATP luminescence, 1 h; Potency, µM (highest dose often 57.5 µM), for the others: top-dose activity change, negative = inhibition, hits mostly inhibitors; 290,000 tested, 0.37% active; AID 1721; further: on the % scale 0 is the no-effect control and ±100 the full control effect
#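 Purified LmPK (0.1 nM) converted ADP (0.1 mM) to ATP with PEP (0.5 mM) in imidazole buffer pH 7.2 with KCl and MgCl2, 1 h at room temperature. ATP was read by Kinase-Glo luminescence; data normalized to uninhibited and no-enzyme controls.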
# Giardia FBPA inh-1: blocks Giardia fructose-bisphosphate aldolase activity. 290,000 tested, 0.71% active. purified Giardia FBPA. Potency, µM (highest dose often 59.6 µM), for the others: at the highest dose activity, negative = inhibition, actives largely listed as inhibitors; further: on the % scale 0 is the no-effect control and ±100 the full control effect; nearly all actives have a fitted effect of over 55% in size
# Target sequence (A8B2U2 whole entry, looked up): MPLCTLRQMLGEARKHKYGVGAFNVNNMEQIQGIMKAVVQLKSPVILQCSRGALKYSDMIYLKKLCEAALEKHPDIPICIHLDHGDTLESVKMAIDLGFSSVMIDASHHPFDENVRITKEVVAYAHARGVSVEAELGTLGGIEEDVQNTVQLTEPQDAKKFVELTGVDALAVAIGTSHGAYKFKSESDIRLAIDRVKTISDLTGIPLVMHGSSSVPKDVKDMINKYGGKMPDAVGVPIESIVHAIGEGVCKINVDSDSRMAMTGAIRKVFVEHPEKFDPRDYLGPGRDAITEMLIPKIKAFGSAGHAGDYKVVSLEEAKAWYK
#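 40 nM FBPA preincubated 10 min at RT with compound (up to 57.5 uM final), then substrate plus GAPDH/TPI/NAD/arsenate coupling and diaphorase/resazurin added. Fluorescence read after 20 min at RT, 525/598 nm.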
# Tb PYK inh: T. brucei pyruvate kinase inhibition; TbPYK enzyme, Kinase-Glo Plus ATP luminescence, 45 min; Potency, µM (series often up to 76.8 µM), without a hit: top-dose activity, negative = inhibition, actives largely listed as inhibitors; 410,000 tested, 0.12% active; AID 624173; further: on the % scale 0 is the no-effect control and ±100 the full control effect; nearly all actives have a fitted effect of over 50% in size
#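 Activity of T. brucei pyruvate kinase was followed by Kinase-Glo Plus luminescence after the enzyme reacted 45 min at room temperature with 130 uM ADP (final) and substrate. Test compounds were added before ADP at multiple concentrations.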
# NS1 function inh: influenza NS1 inhibition; AID 2326; 270,000 tested, 0.4% active; Potency, µM (titrated, usually from 46.1 µM), without a hit: at the highest dose activity, positive = more growth; calls by dose curve; further: actives are rising curves; nearly all actives have a fitted effect of over 50% in size
#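 Recovery from NS1-induced slow growth read by OD600 in budding yeast switched to galactose assay medium (pH 6.0, -URA) at 1:100 dilution. Compound 23 nl per well; the matching strain lacking NS1 serves as control.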
# AMA1 RON2 block: inhibitors of Plasmodium falciparum AMA1-RON2 interaction. 360,000 tested, 0.2% active. AlphaScreen AMA1-biotinylated RON2 peptide binding. Potency, µM (highest dose often 58.2 µM), for the others: at the highest dose activity change, negative = inhibition, most hits filed as inhibitors. AID 720542;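 further: 0% = vehicle wells and -100% = peptide control; nearly all actives have a fitted effect of over 45% in size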
#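 AMA1 (3D7) with his tag at 25 nM final met compounds first, then biotinylated RON2 peptide at 25 nM; detection used donor plus acceptor beads, 10 µg/mL apiece, read by AlphaScreen after 30 min at room temperature.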
# Giardia growth: blocks growth of Giardia lamblia trophozoites | shares compounds with Giardia FBPA inh-1 | Giardia lamblia trophozoite growth inhibition | Potency, µM (series often up to 57.5 µM), for the others: at the highest dose activity change, negative = inhibition, actives largely listed as inhibitors | 1,500 tested, 5% active;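 further: trophozoites exposed to compound for 48 h at 37 °C; on the % scale 0 is the no-effect control and ±100 the full control effect; nearly all actives have a fitted effect of over 70% in size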
# Mammalian tox: toxic to mammalian cells in Giardia aldolase counter-screen; shares compounds with Giardia FBPA inh-1; AID 2786; Potency, µM (series often up to 57.5 µM), inactives show top-dose viability change, negative = toxicity, actives largely listed as inhibitors; mammalian cell viability counter-screen, qHTS; 1,500 tested, 4% active;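 further: Chinese hamster ovary cells used as mammalian cytotoxicity surrogate; viability measured as cellular ATP by luminescence; compound exposure lasted 48 h before reading; on the % scale 0 is the no-effect control and ±100 the full control effect; nearly all actives have a fitted effect of over 60% in size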
# Giardia FBPA inh-2: confirmation of Giardia fructose-bisphosphate aldolase inhibitors; shares compounds with Giardia FBPA inh-1; purified Giardia aldolase enzyme activity, qHTS; Potency, µM (series often up to 57.5 µM), for inactives: at the top dose activity change, negative = inhibition, most hits filed as inhibitors; 1,500 tested, 5% active; further: on the % scale 0 is the no-effect control and ±100 the full control effect; nearly all actives have a fitted effect of over 45% in size
# Rabbit aldolase: blocks rabbit muscle aldolase in Giardia aldolase selectivity test; shares compounds with Giardia FBPA inh-1; Rabbit muscle FBPA enzyme inhibition, selectivity counter-screen; Potency, µM (highest dose often 57.5 µM), without a hit: at the highest dose activity, negative = inhibition, hits mostly inhibitors; 1,500 tested, 4% active; AID 2794; further: on the % scale 0 is the no-effect control and ±100 the full control effect; nearly all actives have a fitted effect of over 60% in size
# GAPDH coupling: GAPDH inhibition flagged for Giardia aldolase hits; shares compounds with Giardia FBPA inh-1; GAPDH coupling enzyme counterscreen, biochemical, qHTS; Potency, µM (series often up to 57.5 µM), for the others: top-dose activity change, negative = inhibition, actives largely listed as inhibitors; 1,500 tested, 6% active; AID 2795; further: on the % scale 0 is the no-effect control and ±100 the full control effect; nearly all actives have a fitted effect of over 55% in size
# Numbers without * were called inactive; u = inconclusive; x = no result shown; [ ] = remark or other dose. Unless noted, the call rests on the fitted dose curve; in most records, active means well fitted curve in the direction sought with a large enough effect; inconclusive means small, poorly fitted or top-dose-only effect, or another doubt; inactive means no such curve, though single readings can be large; an effect the other way counts as inactive or inconclusive. Potency means the concentration at half of the fitted maximal effect.
SMILES,LmPK inh,Giardia FBPA inh-1,Tb PYK inh,NS1 function inh,AMA1 RON2 block,Giardia growth,Mammalian tox,Giardia FBPA inh-2,Rabbit aldolase,GAPDH coupling
Cc1ccc(NC(=S)Nn2cnnc2)cc1,0.7%,15.8µM*,-17.8%,3.4%,5.8%,u,6.8%,3.6%,7.4%,18.3%
CN1C(=O)NC(=O)/C(=C\c2ccc([N+](=O)[O-])o2)C1=O,-26.4%,17.7µM*,u,x,u,u,-4.6%,u,u,u
Cc1cc2cc(C(c3nnnn3CC3CCCO3)N3CCCc4ccccc43)c(=O)[nH]c2cc1C (stereo unspecified),-4.7%,3.97µM*,-0.8%,5.01µM*,2.6%,1.0%,-4.5%,-13.2%,-2.9%,-19.5%
O=C(Nc1ccccc1)Nn1cnnc1,4.5%,7.8%,1.0%,4.1%,-2.5%,x,x,x,x,x
O=C(O)c1cc2ncc(CCO)cn2n1,0.4%,15.8µM*,-2.8%,x,-8.6%,-16.3%,-1.9%,8.3%,5.3%,5.3%
CCc1nnc(NC(=O)CN2CCN(Cc3cccc(OC)c3)CC2)s1,-6.9%,3.16µM*,0.3%,7.9%,46.4%,u,6.5%,11.6%,8.8%,20.4%
Cc1ccc(N2C(=O)CC(Sc3ncn[nH]3)C2=O)cc1C (stereo unspecified),4.9%,17.7µM*,-0.4%,-57.8%,27.2%,-22.2%,27.9%,0.4%,-1.6%,0.3%
CCOc1ccc(CN(C(=O)c2nc(SC)ncc2Cl)C2CCS(=O)(=O)C2)cc1 (stereo unspecified),x,x,1.1%,x,x,x,x,x,x,x
CC(C)(CO)[C@H](O)C(=O)NCCC(=O)O,x,-1.7%[21.7 µM],x,x,x,x,x,x,x,x
COc1ccc(Oc2ncc3nc(C)c(=O)n(Cc4ccc(F)cc4)c3n2)cc1,x,-21.2%,-11.0%,x,x,x,x,x,x,x
CCc1nnc(NC(=O)CSc2nncc(=O)n2N)s1,-8.2%,25.1µM*,-3.9%,4.1%,70.0%,31.3%,11.3%,-4.2%,6.5%,6.6%
COc1ccc(-n2cc(C(=O)Oc3cc(C)cc(C)c3)c3ccccc3c2=O)cc1,x,x,-1.9%,x,x,x,x,x,x,x
OCC1CCCC(n2cnc3c(=S)nc[nH]c32)O1 (stereo unspecified),6.0%,3.97µM*,-13.4%,5.0%,52.8%,7.9%[38.3 µM],16.9%,-2.8%,-0.9%,u
Cc1cccc(N2C(=O)CC(Sc3ncn[nH]3)C2=O)c1 (stereo unspecified),15.4%,19.9µM*,-16.3%,x,14.8%,21.6%,-2.7%,10.3%,8.1%,13.4%
Cc1cc(C)cc(-n2c(O)c(C=Nc3ccc(N4CCOCC4)cc3)c(=O)[nH]c2=S)c1,2.4%,-18.0%,-1.6%,21.2%,12.0%,x,x,x,x,x
CNC(=O)C[C@@H](N)C(=O)N[C@@H](C(=O)N[C@@H]1C(=O)N2[C@@H]1SC(C)(C)[C@@H]2C(=O)O)c1ccc(O)cc1,x,x,-5.0%,x,x,x,x,x,x,x
COC(=O)[C@@H]1C[C@@H]2CC[C@@H](O)C[C@@H]2N1Cc1ccc(N2CCOCC2)cc1,x,-15.9%,x,x,x,x,x,x,x,x
